Measured values as given in ChEMBL document CHEMBL3988442, “University of Dundee, Small-Polar-MMV Screening Library” (2021).
For some assays here: Results with a measured potency or affinity are listed apart.

Assays:
Set-up in all cases: scale not given: direction of the effect not stated beside the values
[1] = biological target: Protein translocase subunit SecA (Escherichia coli (strain K12)) (UniProt P10408); experiment: Assay to Identify E. coli SecA ATPase Inhibitors; assay type: functional; conditions: 30 µM
[2] = biological target: T1, Ubiquitin-activating enzyme e1, putative (Leishmania donovani (strain BPK282A1)) (UniProt E9BSI1); experiment: Leishmania donovani Ubiquitin Activating Enzyme (LdE1); assay type: functional; conditions: 30 µM
T1 sequence (whole entry): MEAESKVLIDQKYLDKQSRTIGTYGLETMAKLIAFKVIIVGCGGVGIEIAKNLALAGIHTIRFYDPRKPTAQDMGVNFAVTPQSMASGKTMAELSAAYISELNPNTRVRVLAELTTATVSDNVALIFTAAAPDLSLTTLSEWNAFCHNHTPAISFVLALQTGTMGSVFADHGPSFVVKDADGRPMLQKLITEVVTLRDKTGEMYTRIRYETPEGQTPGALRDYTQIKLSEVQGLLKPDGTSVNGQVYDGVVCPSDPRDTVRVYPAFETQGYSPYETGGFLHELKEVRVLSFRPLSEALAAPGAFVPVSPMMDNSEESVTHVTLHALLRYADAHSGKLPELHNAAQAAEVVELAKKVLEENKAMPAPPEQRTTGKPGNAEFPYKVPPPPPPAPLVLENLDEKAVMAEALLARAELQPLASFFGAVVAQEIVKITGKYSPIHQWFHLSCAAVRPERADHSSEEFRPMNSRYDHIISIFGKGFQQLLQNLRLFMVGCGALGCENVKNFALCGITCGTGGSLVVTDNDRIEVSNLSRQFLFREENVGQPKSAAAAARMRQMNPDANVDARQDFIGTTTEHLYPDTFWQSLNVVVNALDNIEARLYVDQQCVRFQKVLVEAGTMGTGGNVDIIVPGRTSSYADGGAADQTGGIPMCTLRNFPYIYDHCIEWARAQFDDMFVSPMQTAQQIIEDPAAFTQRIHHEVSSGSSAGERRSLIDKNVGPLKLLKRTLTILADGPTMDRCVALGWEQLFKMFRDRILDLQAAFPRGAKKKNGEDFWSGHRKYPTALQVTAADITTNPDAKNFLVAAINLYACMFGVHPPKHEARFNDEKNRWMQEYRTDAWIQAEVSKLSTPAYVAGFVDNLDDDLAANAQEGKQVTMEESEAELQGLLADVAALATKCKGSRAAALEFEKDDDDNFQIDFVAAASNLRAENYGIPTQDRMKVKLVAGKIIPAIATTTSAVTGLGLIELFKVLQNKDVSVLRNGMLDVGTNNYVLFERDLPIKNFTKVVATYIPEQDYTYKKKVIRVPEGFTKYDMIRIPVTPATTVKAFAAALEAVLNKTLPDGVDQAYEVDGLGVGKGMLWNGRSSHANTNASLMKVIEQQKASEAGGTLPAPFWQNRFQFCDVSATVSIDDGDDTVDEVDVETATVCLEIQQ

[3] = biological target: AMP-activated protein kinase, AMPK (Homo sapiens) (UniProt P54646+O43741+P54619+Q9UGJ0+Q9Y478+Q13131+Q9UGI9); experiment: AMP-dependent Kinase enzyme assay. An in vitro enzyme assay that detects ADP turnover that is directly proportional to AMPK activity. This uses naive AMPK that is activated during the assay with MK-8722; assay type: functional; conditions: 30 µM
[4] = biological target: Sialic acid-binding Ig-like lectin 9 (Homo sapiens) (UniProt Q9Y336); experiment: Hs-Siglec9 ALPHAscreen SOP 20170721; conditions: 10 µM
Trypanosoma cruzi = experiment: Trypanosoma cruzi phosphomannomutase and mannose-1-phosphate guanylyltransferase assay; assay type: functional; conditions: 10 µM
[5] = biological target: T2, Arginase-2, mitochondrial (Homo sapiens) (UniProt P78540); experiment: in vitro enzyme assay to detect the production of urea directly proportional to the activity of Arginase II; assay type: functional; conditions: 33.3 µM; note: in the data most compounds retested in dose-response had high values
T2 sequence (whole entry): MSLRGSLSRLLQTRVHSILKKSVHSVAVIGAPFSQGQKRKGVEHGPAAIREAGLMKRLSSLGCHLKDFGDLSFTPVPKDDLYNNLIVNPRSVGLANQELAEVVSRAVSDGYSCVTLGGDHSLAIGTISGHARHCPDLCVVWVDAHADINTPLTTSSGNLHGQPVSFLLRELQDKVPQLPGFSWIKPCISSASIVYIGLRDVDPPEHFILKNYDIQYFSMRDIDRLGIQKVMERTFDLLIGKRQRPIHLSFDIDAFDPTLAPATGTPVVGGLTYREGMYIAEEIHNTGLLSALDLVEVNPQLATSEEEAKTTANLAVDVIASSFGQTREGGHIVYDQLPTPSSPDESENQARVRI

[6] = biological target: T3, Proteasome subunit beta (Trypanosoma cruzi) (UniProt O96673); experiment: Trypanosoma cruzi proteasome chymotrypsin-like activity (TcProtChymo) assay.; note: in the data most compounds retested in dose-response had high values; assay type: functional; conditions: 9.37 µM
T3 sequence (whole entry): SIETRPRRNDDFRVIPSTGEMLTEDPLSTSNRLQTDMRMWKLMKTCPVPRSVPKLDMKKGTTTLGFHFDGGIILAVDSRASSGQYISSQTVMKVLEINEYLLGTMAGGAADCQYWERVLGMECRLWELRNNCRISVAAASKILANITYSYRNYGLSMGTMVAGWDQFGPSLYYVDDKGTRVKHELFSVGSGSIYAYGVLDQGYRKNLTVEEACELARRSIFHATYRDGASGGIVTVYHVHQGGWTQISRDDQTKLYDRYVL

Homo sapiens = species on record: Homo sapiens; experiment: To identify inhibition of the IFN signalling (Jak-Stat) pathway via expression of an eGFP reporter gene under the control of an IFN-stimulated response element (ISRE) containing MxA promoter.; assay type: functional; conditions: 30 µM
[7] = biological target: T4, Tyrosyl-tRNA synthetase, putative (Trypanosoma cruzi (strain CL Brener)) (UniProt Q4DSP6); experiment: Trypanosoma cruzi tyrosyl tRNA synthetase (TcYRS) _High Tyrosine SOP; assay type: functional; conditions: 30 µM; note: in the data most compounds retested in dose-response had high values
T4 sequence (whole entry): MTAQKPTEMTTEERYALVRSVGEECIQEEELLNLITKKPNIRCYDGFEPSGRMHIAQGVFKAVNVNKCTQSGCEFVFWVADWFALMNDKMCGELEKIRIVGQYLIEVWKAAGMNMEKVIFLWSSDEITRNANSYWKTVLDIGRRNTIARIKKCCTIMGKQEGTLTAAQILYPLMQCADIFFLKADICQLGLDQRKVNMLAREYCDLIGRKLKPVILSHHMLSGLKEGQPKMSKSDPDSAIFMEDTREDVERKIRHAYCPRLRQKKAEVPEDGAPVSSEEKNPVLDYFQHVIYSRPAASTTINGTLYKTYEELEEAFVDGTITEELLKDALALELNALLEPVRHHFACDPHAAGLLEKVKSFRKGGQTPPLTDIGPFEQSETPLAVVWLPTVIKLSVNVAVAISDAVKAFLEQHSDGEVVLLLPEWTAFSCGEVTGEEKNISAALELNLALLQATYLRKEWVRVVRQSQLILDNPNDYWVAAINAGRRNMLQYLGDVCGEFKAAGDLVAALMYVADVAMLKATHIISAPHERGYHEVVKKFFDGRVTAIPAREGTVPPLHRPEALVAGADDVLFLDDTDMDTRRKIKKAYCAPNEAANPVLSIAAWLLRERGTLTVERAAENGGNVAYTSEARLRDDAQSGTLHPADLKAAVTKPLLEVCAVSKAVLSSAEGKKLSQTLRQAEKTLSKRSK

[8] = biological target: T4, Tyrosyl-tRNA synthetase, putative (Trypanosoma cruzi (strain CL Brener)); experiment: Trypanosoma cruzi tyrosyl tRNA synthetase (TcYRS) SOP; assay type: functional; conditions: 30 µM
[9] = biological target: Chromo domain-containing protein 1 (Saccharomyces cerevisiae (strain ATCC 204508 / S288c) (Baker's yeast)) (UniProt P32657); experiment: ScCHD-1 Enzyme Inhibition Assay; assay type: functional; conditions: 30 µM; note: in the data most compounds retested in dose-response had high values
Chromo domain-containing protein 1 (Saccharomyces cerevisiae (strain ATCC 204508 / S288c) (Baker's yeast)), sequence (P32657 whole entry, the tested form may be a part): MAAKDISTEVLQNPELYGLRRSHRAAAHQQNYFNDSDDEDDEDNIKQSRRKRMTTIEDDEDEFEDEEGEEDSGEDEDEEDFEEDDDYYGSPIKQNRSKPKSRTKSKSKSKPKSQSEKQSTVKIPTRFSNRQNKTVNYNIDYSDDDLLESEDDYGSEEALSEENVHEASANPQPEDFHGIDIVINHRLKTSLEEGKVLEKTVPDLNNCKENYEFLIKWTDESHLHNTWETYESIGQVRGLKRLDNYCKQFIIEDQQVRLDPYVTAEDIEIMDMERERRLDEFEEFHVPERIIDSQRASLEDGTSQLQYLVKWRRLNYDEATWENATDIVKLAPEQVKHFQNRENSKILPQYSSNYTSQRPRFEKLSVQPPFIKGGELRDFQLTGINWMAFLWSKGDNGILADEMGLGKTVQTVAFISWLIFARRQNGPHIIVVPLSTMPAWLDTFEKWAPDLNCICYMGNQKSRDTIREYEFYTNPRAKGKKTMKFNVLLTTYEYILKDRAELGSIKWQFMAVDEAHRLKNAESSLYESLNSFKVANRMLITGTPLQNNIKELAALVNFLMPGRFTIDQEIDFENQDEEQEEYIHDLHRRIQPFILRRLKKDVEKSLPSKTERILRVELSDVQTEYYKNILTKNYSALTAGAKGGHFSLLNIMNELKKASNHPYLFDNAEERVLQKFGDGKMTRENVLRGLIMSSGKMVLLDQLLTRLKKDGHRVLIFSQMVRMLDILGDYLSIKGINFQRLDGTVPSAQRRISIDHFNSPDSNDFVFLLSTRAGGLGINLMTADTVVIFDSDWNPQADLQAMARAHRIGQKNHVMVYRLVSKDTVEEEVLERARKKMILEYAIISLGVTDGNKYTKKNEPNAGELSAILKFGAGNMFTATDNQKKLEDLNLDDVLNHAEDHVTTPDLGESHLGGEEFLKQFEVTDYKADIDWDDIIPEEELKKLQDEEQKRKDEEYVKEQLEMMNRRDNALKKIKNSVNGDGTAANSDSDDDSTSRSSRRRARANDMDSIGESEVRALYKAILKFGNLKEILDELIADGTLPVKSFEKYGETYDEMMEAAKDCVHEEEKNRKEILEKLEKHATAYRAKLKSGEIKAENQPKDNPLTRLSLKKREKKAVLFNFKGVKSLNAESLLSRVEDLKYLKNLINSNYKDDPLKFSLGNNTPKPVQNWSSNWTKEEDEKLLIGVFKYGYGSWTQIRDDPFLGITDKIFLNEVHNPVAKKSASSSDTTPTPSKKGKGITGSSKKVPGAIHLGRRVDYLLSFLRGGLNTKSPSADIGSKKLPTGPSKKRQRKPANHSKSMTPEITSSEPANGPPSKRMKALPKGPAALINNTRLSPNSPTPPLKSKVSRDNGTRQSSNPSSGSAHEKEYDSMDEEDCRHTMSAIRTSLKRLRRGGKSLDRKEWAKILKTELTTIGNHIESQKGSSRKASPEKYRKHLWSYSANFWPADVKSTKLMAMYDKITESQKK

Protein translocase subunit SecA (Escherichia coli (strain K12)), sequence (P10408 whole entry): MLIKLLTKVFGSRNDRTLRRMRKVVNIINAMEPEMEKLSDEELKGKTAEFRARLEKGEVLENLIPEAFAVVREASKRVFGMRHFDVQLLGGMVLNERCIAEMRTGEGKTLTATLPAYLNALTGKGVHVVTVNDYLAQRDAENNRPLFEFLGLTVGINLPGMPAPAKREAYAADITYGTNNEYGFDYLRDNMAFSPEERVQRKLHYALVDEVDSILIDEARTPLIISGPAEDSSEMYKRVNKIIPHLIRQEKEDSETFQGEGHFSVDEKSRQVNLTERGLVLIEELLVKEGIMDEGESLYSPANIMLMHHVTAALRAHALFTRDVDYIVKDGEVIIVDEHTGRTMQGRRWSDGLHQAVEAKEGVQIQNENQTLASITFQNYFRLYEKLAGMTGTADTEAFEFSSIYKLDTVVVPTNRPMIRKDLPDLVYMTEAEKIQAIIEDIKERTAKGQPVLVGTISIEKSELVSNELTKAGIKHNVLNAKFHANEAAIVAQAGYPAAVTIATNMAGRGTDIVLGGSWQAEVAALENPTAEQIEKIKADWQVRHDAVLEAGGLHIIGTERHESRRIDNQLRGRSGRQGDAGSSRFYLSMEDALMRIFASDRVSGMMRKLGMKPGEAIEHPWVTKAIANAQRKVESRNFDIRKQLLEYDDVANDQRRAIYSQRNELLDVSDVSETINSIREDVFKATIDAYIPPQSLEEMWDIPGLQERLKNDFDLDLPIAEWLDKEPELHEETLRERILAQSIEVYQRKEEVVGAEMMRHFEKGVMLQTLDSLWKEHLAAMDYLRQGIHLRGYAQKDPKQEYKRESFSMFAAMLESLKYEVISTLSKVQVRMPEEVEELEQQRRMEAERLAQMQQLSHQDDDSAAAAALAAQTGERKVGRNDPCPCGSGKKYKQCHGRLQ
Sialic acid-binding Ig-like lectin 9 (Homo sapiens), sequence (Q9Y336 whole entry): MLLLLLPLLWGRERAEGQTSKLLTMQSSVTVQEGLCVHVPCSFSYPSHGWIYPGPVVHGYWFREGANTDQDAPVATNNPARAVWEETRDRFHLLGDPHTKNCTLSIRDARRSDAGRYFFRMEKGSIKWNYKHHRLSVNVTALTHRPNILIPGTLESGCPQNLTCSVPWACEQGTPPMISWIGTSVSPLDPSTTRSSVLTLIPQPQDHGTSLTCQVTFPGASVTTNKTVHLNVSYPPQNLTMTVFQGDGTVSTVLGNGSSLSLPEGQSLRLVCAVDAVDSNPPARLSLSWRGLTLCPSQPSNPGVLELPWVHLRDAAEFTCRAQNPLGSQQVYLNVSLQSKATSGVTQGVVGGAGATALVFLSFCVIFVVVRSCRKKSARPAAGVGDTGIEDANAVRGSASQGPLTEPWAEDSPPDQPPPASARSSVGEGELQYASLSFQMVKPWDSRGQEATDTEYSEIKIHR

SMILES | Percent Effect [1] [%] | Percent Effect [2] [%] | Percent Effect [3] [%] | Percent Effect [4] [%] | Percent Effect (Trypanosoma cruzi) [%] | Percent Effect [5] [%] | Percent Effect [6] [%] | Percent Effect (Homo sapiens) [%] | Percent Effect [7] [%] | Percent Effect [8] [%] | Percent Effect [9] [%]
CN(C)c1nc2c(c(N3CCC(O)CC3)n1)CN(CC1CCNC1)CC2 (configuration not stated) | -1.69 | 10.8 | -1.59 | 10.5 | 0.193 | 0.476 | 10.9 | 2.62 | 12.2 | 19.5 | -4.09
Cc1nc(C)n(CC2CCCN2Cc2cc(C)on2)n1 (configuration not stated) | -7.09 | 5.2 | -68.4 | -5.71 | -2.06 | 3.58 | 12.2 | 19.8 | 0 | 7.06 | -23.5
Cc1ncsc1C(=O)NC1CCN(Cc2cccnc2)CC1 | -7.38 | 10.4 | -1.95 | 18.2 | 5.43 | 2.85 | 7.94 | 15.2 | 6.8 | 14.6 | -11.8
CC(C)C(=O)N1CCN(C(=O)CCc2nnc(-c3ccccc3)o2)CC1 | -1.03 | 5.06 | -0.0997 | 0.624 | -4.06 | 4.94 | 0.901 | 16.1 | 3.45 | 8.86 | -7.27
Cc1cc(C)nc(NC(=O)C(C)Oc2ccc3c(c2)OCO3)n1 (configuration not stated) | -1.24 | 5.2 | -2.31 | 4.95 | 5.21 | 0 | 19.6 | 5.23 | 8.6 | 18.5 | -2.76
CC(C)N(CC(N)=O)Cc1csc(COc2ccc(F)cc2)n1 | -3.17 | 25.3 | -6.77 | 1.71 | 7.65 | -4.18 | 8.76 | 63.8 | 5.42 | 24.1 | -4.66
Cc1ncc(CNC(=O)Nc2cc(C(F)(F)F)c[nH]c2=O)s1 | -6.87 | -1.39 | -10.2 | -4.64 | -5.34 | 2.65 | 18.2 | -11.2 | -1.05 | -2.56 | 0.478
CC(C)c1nc(C2CCCN2CCCc2nc3ccccc3o2)no1 (configuration not stated) | -2.74 | -8.11 | -9.61 | 9.51 | 1.42 | -6.81 | -1.62 | 5.36 | 2.46 | -6.17 | 0.486
CC(=O)NCC(=O)N1CC[C@H](OCC2CC2)[C@@H]1Cc1cccnc1 | -0.669 | 5.33 | -3.45 | 5.96 | -2.51 | -50 | 5.47 | 1.5 | 1.04 | -47.5 | -0.336
O=C(NCCn1ccnc1)c1cccc(F)c1 | -1.92 | 18.4 | -6.48 | -8.53 | -4.39 | 0.36 | 9.56 | -11.5 | 5.42 | 13.6 | -6.88
CCc1noc(C(C)N(C)CC(=O)Nc2ccc(C)cc2)n1 (configuration not stated) | -4.41 | 0 | 2.85 | 1.79 | -2.55 | -0.455 | -0.887 | -0.282 | -1.07 | -2.5 | 2.11
CCN1C[C@H]2CCN(C(=O)NC3CCCC3)CC[C@H]2S1(=O)=O | 2.4 | 14.7 | 2.73 | -7.67 | -3.54 | -5.81 | 15.5 | 2.2 | 1.06 | 5.13 | -7.62
CCn1c(Cn2cncn2)nnc1C1CCN(C(=O)CCSC)CC1 | -3.03 | 2.7 | -5.34 | 25.4 | 3.23 | 20.6 | 0.944 | 20.4 | 6.45 | 13.6 | -3.37
CCc1nc(CN2CCCC(NCc3cnn(C(C)(C)C)c3)C2)no1 (configuration not stated) | -2.85 | 2.53 | -0.494 | 3.84 | -1.6 | -1.52 | 6.63 | 14.9 | -1.48 | -1.27 | -0.901
CCCc1ncc(C(=O)N2CCOC(c3nc(C)n[nH]3)C2)s1 (configuration not stated) | -2.75 | -3.8 | 4.69 | 3.58 | -6.46 | 7.1 | 5.66 | 11.7 | 1.04 | -2.53 | 9.76
O=C(N1CCCO1)[C@@]12CCO[C@@H]1CCN(C1CCCCC1)C2 | -5.99 | 16 | -8.58 | 1.15 | 0 | -50.7 | 4.96 | -2.54 | -105 | 15 | -10.2
CC(C)c1nc2c(n1C)CCN(Cc1nc(-c3cccs3)no1)C2 | -5.48 | -5.41 | 8.78 | 3.18 | 1.21 | -1.66 | 2.33 | 0.809 | 6.93 | 11 | 9.28
Cc1cccc(-n2ncc(C(=O)N3CCn4c(C)nnc4C3)c2C)c1 | -5.28 | 13.2 | 0.162 | -0.191 | -4.58 | 1.8 | 5.16 | 12.8 | -0.493 | 3.7 | -0.99
CCN1CCN(C2CCN(Cc3cc(C)on3)CC2)C1=O | -6.77 | 5.06 | 1.9 | -3.3 | 8.21 | -3.04 | 7.94 | 1.37 | 3.45 | 8.86 | -13.6
O=C(N1CCCCC1)N1CCN(CC(O)c2ccc(F)cc2)CC1 (configuration not stated) | -0.539 | 13.2 | -0.12 | 5.2 | -4.51 | 4.21 | 4.84 | 20.8 | 8.33 | 17.1 | -5.09
O=C1CC(c2ccccc2F)c2c(n3ccsc3nc2=O)N1 (configuration not stated) | -2.59 | 9.33 | 1.41 | 7.25 | 2.95 | -5.46 | 7.76 | 2.76 | 4.23 | 12.8 | -9.93
Cc1cccc(N2CCN(C(=O)CN3CCN(CCO)CC3)CC2)c1 | -7.92 | 8.22 | 2.85 | 6.75 | 3.37 | 0.798 | 3.51 | 10.3 | 9.38 | 21 | -0.672
